Where “and” joins values, the source holds several entries; their conditions need not be identical. Identical values can stand only once. The whole screen tested about 5,500 compounds, of which about 2,000 (36%) were called active. Not shown: some 18% with an inconclusive outcome. Rule as the data show it: active = normalized growth mostly below about 0.91 (no sharp cut-off); inconclusive = no clear call, values can overlap the other calls; inactive = mostly above about 0.92. The list shows a part of the results.
Experiment: chemical genetic growth profiling, strain panel (AID 1159580);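 also: tested at 20 µM; growth read once vehicle control cultures reached saturation at 30 °C; 1 = growth at the plate median or of vehicle wells; lower values mean less growth of the strain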
Conditions: S. cerevisiae deletion strains, growth OD

Measured: normalized growth

COc1ccc(CCC(=O)c2c(O)cc(O[C@@H]3O[C@H](CO)C(O)[C@H](O)C3O[C@@H]3O[C@@H](C)[C@H](O)[C@@H](O)[C@H]3O)cc2O)cc1O (some centres not stated)
inactive: locus YAL013W, strain DEP1, stronger effect = lower value 1 | locus YAL021C, strain ccr4, stronger effect = lower value 0.994 | locus YAL026C, strain drs2, stronger effect = lower value 1.04 | locus YAL030W, strain snc1, stronger effect = lower value 1.01 | locus YBL061C, strain skt5, stronger effect = lower value 1.02 | locus YBR009C, strain hhf1, stronger effect = lower value 1.02 | locus YBR021W, strain FUR4, stronger effect = lower value 0.997 | locus YBR023C, strain chs3, stronger effect = lower value 1.02 | locus YBR171W, strain sec66, stronger effect = lower value 1.04 | locus YBR229C, strain ROT2, stronger effect = lower value 0.998 | locus YBR231C, strain swc5, stronger effect = lower value 1.03 | locus YBR279W, strain paf1, stronger effect = lower value 1.02 | locus YCL011C, strain gbp2, stronger effect = lower value 1.02 | locus YCL016C, strain dcc1, stronger effect = lower value 1.01 | locus YCL029C, strain bik1, stronger effect = lower value 0.972 | locus YCL061C, strain MRC1, stronger effect = lower value 1.02 | locus YCL069W, strain vba3, stronger effect = lower value 1.02 | locus YCR088W, strain abp1, stronger effect = lower value 1.02 | locus YDL005C, strain med2, stronger effect = lower value 1.03 | locus YDL035C, strain GPR1, stronger effect = lower value 0.999 | locus YDL040C, strain nat1, stronger effect = lower value 0.998 | locus YDL074C, strain BRE1, stronger effect = lower value 0.966 | locus YDL101C, strain DUN1, stronger effect = lower value 0.995 | locus YDL134C, strain PPH21, stronger effect = lower value 0.997 | locus YDL185W, strain tfp1, stronger effect = lower value 0.955 | locus YDL192W, strain arf1, stronger effect = lower value 0.976 | locus YDR001C, strain nth1, stronger effect = lower value 1.01 | locus YDR069C, strain doa4, stronger effect = lower value 1.04 | locus YDR101C, strain arx1, stronger effect = lower value 0.987 | locus YDR137W, strain rgp1, stronger effect = lower value 1.04 | locus YDR150W, strain NUM1, stronger effect = lower value 1.01 | locus YDR159W, strain sac3, stronger effect = lower value 1.1 | locus YDR162C, strain NBP2, stronger effect = lower value 0.99 | locus YDR195W, strain ref2 0.986 | locus YDR297W, strain sur2, stronger effect = lower value 1.02 | locus YDR318W, strain mcm21, stronger effect = lower value 0.978 | locus YDR334W, strain swr1, stronger effect = lower value 1.03 | locus YDR335W, strain msn5, stronger effect = lower value 1.01 | locus YDR388W, stronger effect = lower value 0.995 | locus YDR392W, strain spt3, stronger effect = lower value 1.02 | locus YDR502C, strain sam2, stronger effect = lower value 1 | locus YEL003W, strain gim4, stronger effect = lower value 1.02 | locus YEL037C, strain rad23, stronger effect = lower value 1.01 | locus YEL061C, strain CIN8 (second series), stronger effect = lower value 1.01 | locus YEL061C, strain CIN8, stronger effect = lower value 0.999 | locus YER015W, strain faa2, stronger effect = lower value 1.01 | locus YER016W, strain bim1, stronger effect = lower value 1.03 | locus YER110C, stronger effect = lower value 0.983 | locus YER111C, strain swi4, stronger effect = lower value 1.01 | locus YER155C, strain BEM2 (second series), stronger effect = lower value 1.03 | locus YER155C, strain BEM2, stronger effect = lower value 0.992 | locus YER167W, strain BCK2, stronger effect = lower value 0.994 | locus YFR010W, strain ubp6, stronger effect = lower value 1.02 | locus YGL078C, strain dbp3, stronger effect = lower value 0.994 | locus YGL086W, strain mad1, stronger effect = lower value 0.999 | locus YGL167C, strain pmr1, stronger effect = lower value 1.03 | locus YGL173C, strain kem1, stronger effect = lower value 1.03 | locus YGL227W, strain vid30, stronger effect = lower value 1.02 | locus YGL240W, strain doc1, stronger effect = lower value 1.05 | locus YGL248W, strain PDE1, stronger effect = lower value 1 | locus YGL253W, strain hxk2, stronger effect = lower value 1.02 | locus YGR078C, strain PAC10, stronger effect = lower value 1.01 | locus YGR135W, strain pre9, stronger effect = lower value 1 | locus YGR229C, strain SMI1, stronger effect = lower value 1.01 | locus YGR252W, strain gcn5, stronger effect = lower value 1.07 | locus YHR013C, strain ard1, stronger effect = lower value 1 | locus YHR027C, strain rpn1, stronger effect = lower value 1.02 | locus YHR030C, strain SLT2, stronger effect = lower value 1 and 0.973 | locus YHR079C, strain IRE1 (second series), stronger effect = lower value 0.98 | locus YHR079C, strain IRE1, stronger effect = lower value 0.961 | locus YHR094C, strain hxt1, stronger effect = lower value 0.966 | locus YHR129C, strain ARP1, stronger effect = lower value 0.998 | locus YHR142W, strain chs7, stronger effect = lower value 1.01 | locus YHR200W, strain rpn10, stronger effect = lower value 0.975 | locus YIL066C, strain RNR3, stronger effect = lower value 0.994 | locus YIL073C, strain SPO22, stronger effect = lower value 0.941 | locus YIL125W, strain kgd1, stronger effect = lower value 0.981 | locus YIR030C, strain dcg1, stronger effect = lower value 0.988 | locus YJL092W, strain hpr5, stronger effect = lower value 1.01 | locus YJL095W, strain BCK1 (second series), stronger effect = lower value 1.01 | locus YJL095W, strain BCK1, stronger effect = lower value 0.969 and 0.981 | locus YJL115W, strain asf1, stronger effect = lower value 1.02 | locus YJL129C, strain trk1, stronger effect = lower value 1.03 | locus YJL134W, strain LCB3, stronger effect = lower value 0.999 | locus YJL154C, strain vps35, stronger effect = lower value 1.01 | locus YJL164C, strain tpk1, stronger effect = lower value 0.995 | locus YJL166W, strain qcr8, stronger effect = lower value 1.02 | locus YJL168C, strain set2, stronger effect = lower value 0.978 | locus YJL187C, strain SWE1 (second series), stronger effect = lower value 0.984 | locus YJL187C, strain SWE1, stronger effect = lower value 1.04 | locus YJR043C, strain POL32, stronger effect = lower value 0.963 | locus YJR066W, strain TOR1, stronger effect = lower value 0.896

— PubChem BioAssay AID1159580 (chemical genetic matrix, 2015)
